Experimental data from PubChem BioAssay AID1285 (Columbia University Molecular Screening Center, 2008).
The whole screen tested about 190,000 compounds, of which about 1,600 (0.84%) were called active.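 Rule for the calls: active = inhibition above a set limit, derived from the sample mean plus 3 SD (cut at about 45% in these data); inconclusive = one replicate passes the limit while the other fails; inactive = the rest.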 The sample as a whole holds a higher share of actives than the screen did.

Experiment: inhibitors of APP translation via 5'UTR reporter, primary screen, APP 5'UTR luciferase, SH-SY5Y cells (AID 1285)
Settings: SH-SY5Y APP 5'UTR-luciferase reporter, luminescence; at 2 µM; stronger effect = higher value

inhibition, inactive:
CC(=O)Nc1cccc([N+](=O)[O-])c1 -68.1%, CSc1nc(C)cc(SC(C(C)=O)C(=O)Nc2ccccc2)n1 (stereo not drawn) -17.5%, CC(C)CC(=O)NC(=S)Nc1ccc(F)cc1F -8.3%, COc1ccc(C(=O)Nc2ccccc2C(=O)N/N=C/c2ccccc2OC)cc1 -8.9%, CCCC(=O)Nc1nc2ccc(NC(=O)c3cccnc3)cc2s1 4.1%, CCOC(=O)c1c(C)[nH]c(=S)c(C#N)c1-c1ccccc1 17.1%, CC1(C)CC(=O)C(N=Nc2ccc(S(=O)(=O)N3CCCCCC3)cc2)=C(O)C1 9.4%, COc1ccc(NC(=S)NCCNC(C)=O)cc1 -0.5%, COC(=O)c1cc2c(ccn2C)n1C -10.6%, Cc1cccc(N2CCN(c3ccc(C(N)=O)cc3[N+](=O)[O-])CC2)c1C -15.7%, NS(=O)(=O)c1ccc(NC(=O)COC(=O)c2ccc(Cl)nc2)cc1 -14.1%, O=C(CSc1ncn[nH]1)Nc1ccnc2ccccc12 4%, O=C(CCc1n[nH]c(=O)[nH]c1=O)N/N=C/c1ccc(Br)o1 -6.1%, O=c1c2cc3c(=O)n(CC4CCCO4)c(=O)c3cc2c(=O)n1CC1CCCO1 (stereo not drawn) -21.8%, S=c1[nH]nc(-c2cccnc2)n1/N=C/C(Cl)=C\c1ccccc1 -36.5%, Cc1ccc(Oc2ccc(N)cc2)cc1 3.7%, COc1cc(Cl)c(C)cc1NC(=O)COC(=O)c1cc(SC)ccc1Cl 6.6%, CC(=O)Nc1ccc(S(=O)(=O)N2CCN(C3CCCCCCC3)CC2)cc1 -4.6%, COC(=O)c1ccc(CSc2nnc(N)s2)o1 -10.2%, COc1ccc(OC)c(Cc2nnc(CCC(=O)NC3CCCC3)o2)c1 -10.4%, CCN(CC)S(=O)(=O)c1ccc(Cl)c(NC(=O)c2ccncc2)c1 17.9%, O=C(Nc1ccccc1C(=O)O)c1cc(S(=O)(=O)N2CCCCC2)cs1 -13.4%, Cc1ccc(-c2cc(=O)c3ccc(F)cc3[nH]2)cc1 -29.4%, O=C(N/N=C/c1coc2ccccc2c1=O)c1cc2ccccc2o1 0.7%, CCOC(=O)C(NC(=O)CC(C)C)(Nc1sc2c(c1C(N)=O)CCCC2)C(F)(F)F (stereo not drawn) 5.1%, COc1ccc(Cl)cc1NC(=O)NC(C)C(C)(C)C (stereo not drawn) -0.1%, COc1ccccc1/C=N\Nc1cc(C)nc(-n2nc(C)cc2C)n1 3.2%, COc1ccc(NC(=O)CCNS(=O)(=O)c2ccc3c(c2)c(=O)n(C)c(=O)n3C)cc1OC 17.6%, Cc1nc(-c2ccc(Cl)cc2)sc1C(=O)CBr 5.2%, Cc1cc(N2CCOCC2)nc2ccc(NC(=S)N3CCN(Cc4ccccc4)CC3)cc12 -3.7%, COc1ccc2nc(Nc3nc4ccc(NC(C)=O)cc4s3)sc2c1 -20.2%, C=CCOC(=O)C1=C(C)NC(SCC(=O)OCC)=C(C#N)C1c1ccc(C)cc1 (stereo not drawn) -6.5%, O=C(Nc1cccc([N+](=O)[O-])c1)c1ccc2c(c1)OCO2 -43.1%, Cc1ccc(-n2[nH]c(C)c(/C=N/NC(=O)c3cccc([N+](=O)[O-])c3)c2=O)cc1C -33.1%, CCOc1ccc(CCNC(=O)C2=C(C)C(=O)OC23CCC(C)CC3)cc1OCC (stereo not drawn) -9.6%, CNc1ccc(NC(C)=O)cc1[N+](=O)[O-] -17.6%, Cc1ccc(S(=O)(=O)N(CC(=O)NN=C2CCN(C)CC2)c2ccc(F)cc2)cc1 -21%, CCCCn1nc(C(=O)Nc2ccc(S(=O)(=O)Nc3ncccn3)cc2)c2ccccc2c1=O -36.5%, CC(=O)Nc1ccc(NC(=O)COc2ncnc3ccccc23)cc1 0.3%, COc1ccc(OCC(=O)NNC(=O)c2cccc(C)c2)cc1 -16.1%, CCOc1cc(N2CCOCC2)c(OCC)cc1NC(=O)C1=NN(c2cccc(C)c2)C(=O)CC1 -5.2%, O=C(COC(=O)c1cc(S(=O)(=O)N2CCCCC2)ccc1Cl)NCc1ccco1 5%, COC(=O)CNC(=O)c1ccccc1F -10.5%, O=C(N/N=C/c1c(Cl)[nH]c2ccccc12)c1sc2ccccc2c1Cl -4.8%, O=C(OCC(=O)c1cccs1)C1=COCCO1 -41.7%, CCC1(CC)NC(=O)N(CC(=O)OCC(=O)NC(=O)c2ccccc2)C1=O 5.8%, CCN(C(=O)CN1CCN(Cc2ccccc2)CC1)c1c(N)n(Cc2ccccc2)c(=O)[nH]c1=O -17.3%, CCOC(=O)CSc1ncc(-c2cccc(Cl)c2)cn1 -2.7%, O=C(Nc1ccccc1Cl)c1ccc2nsnc2c1 -80.7%, CCOC(=O)c1cnc(-n2nc(C)cc2C)nc1-n1nc(C)cc1C 6%, CC(C)(O)C#Cc1ncc(C(F)(F)F)cc1Cl -2.7%, O=C(COC(=O)c1cnc(Cl)c(Cl)c1)NCc1ccco1 6.8%

inhibition, active:
COc1ccc(C(CCNCc2ccccc2F)c2ccc(F)cc2)cc1 (stereo not drawn) 50.4%, Nc1nonc1-n1nnc(C(=O)N/N=C/c2cc(Br)ccc2O)c1CSC1=NCCS1 54.3%, COC(=O)Nc1nc2ccc(Sc3ccccc3)cc2[nH]1 91.5%, CCOc1cc(/C=C(/C#N)c2ccc(Cl)cc2)cc(Cl)c1OCC(=O)O 50.6%, CCCOC(=O)c1[nH]c2c(c1C)C(=O)CC(c1cccs1)C2 (stereo not drawn) 92%, N=c1c2c(-c3ccccc3)c(-c3ccccc3)n(Cc3ccccc3)c2ncn1CCCO 77.3%, COc1ccc(C)c(Cn2c(-c3nonc3N)nc3ccccc32)c1 90.7%, COc1ccc(CS(=O)/C(Cl)=C(/Cl)C(=O)Nc2ccc(OC)nc2)cc1 (stereo not drawn) 94%, C=CCn1c(C)cc(C2=NNC(=NCC)SC2)c1C 69.1%, Cn1nnc(NC(=O)CSc2ncn[nH]2)n1 53.1%, CSc1nc(N(C)NC(=O)c2cccc(C)c2)c2ccccc2n1 96.7%
